# Bioassay records deposited in PubChem BioAssay by National Center for Advancing Translational Sciences (NCATS).
# Rows were chosen to be rich in hits. Some 7.6% of all compounds tested hit in one or more screens of this group.
# SW480 rereplic: DNA re-replication induction in SW480 cells. SW480 DNA re-replication, Hoechst DNA content imaging, 48 h. Potency, µM (series often up to 46.1 µM), without a hit: top-dose re-replication activation, hits mostly activators. 1.8% of 340,000 active. AID 624297; also: potency is read from the fitted curve at half-maximal effect; % of control where 0% means no effect; nearly all actives have a fitted effect of over 55% in size
#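 Quantitative HTS format with DMSO vehicle controls; 48 hr drug incubation at 37 C, then 40 min Hoechst staining and scanning imager measurement at 405 nm excitation.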
# KB-3-1 cytotox: kills parental KB-3-1 adenocarcinoma cells | KB-3-1 viability, CellTiter-Glo ATP luminescence, 72 h | Potency, µM (doses to about 46.1 µM), most hits filed as cytotoxic | 1.4% of 400,000 active | AID 1347075; also: potency is read from the fitted curve at half-maximal effect; % is scaled to controls: 0 for no effect and ±100 for the full control effect; nearly all actives have a fitted effect of over 60% in size
#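 KB-3-1 cells, DMEM (no phenol red) + 10% FBS; compound by pin transfer, 72 h, 37 °C. Readout: CellTiter-Glo luminescence after 10 min. Data normalized, curve-fitted.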
# hERG WT inh: KCNH2 (human, wildtype) channel inhibition | U2OS, BacMam KCNH2, thallium flux FluxOr; stronger effect = lower value | Q12809 | 0.37% of 340,000 active | AID 720551 | activity change, % at 1.84 µM;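 active = maximum activity change below -70%; inconclusive = maximum activity change between -70% and -50%; inactive = maximum activity change above -50%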; also: % is scaled to controls: 0 for no effect and ±100 for the full control effect
# Target sequence (Q12809 whole entry, looked up): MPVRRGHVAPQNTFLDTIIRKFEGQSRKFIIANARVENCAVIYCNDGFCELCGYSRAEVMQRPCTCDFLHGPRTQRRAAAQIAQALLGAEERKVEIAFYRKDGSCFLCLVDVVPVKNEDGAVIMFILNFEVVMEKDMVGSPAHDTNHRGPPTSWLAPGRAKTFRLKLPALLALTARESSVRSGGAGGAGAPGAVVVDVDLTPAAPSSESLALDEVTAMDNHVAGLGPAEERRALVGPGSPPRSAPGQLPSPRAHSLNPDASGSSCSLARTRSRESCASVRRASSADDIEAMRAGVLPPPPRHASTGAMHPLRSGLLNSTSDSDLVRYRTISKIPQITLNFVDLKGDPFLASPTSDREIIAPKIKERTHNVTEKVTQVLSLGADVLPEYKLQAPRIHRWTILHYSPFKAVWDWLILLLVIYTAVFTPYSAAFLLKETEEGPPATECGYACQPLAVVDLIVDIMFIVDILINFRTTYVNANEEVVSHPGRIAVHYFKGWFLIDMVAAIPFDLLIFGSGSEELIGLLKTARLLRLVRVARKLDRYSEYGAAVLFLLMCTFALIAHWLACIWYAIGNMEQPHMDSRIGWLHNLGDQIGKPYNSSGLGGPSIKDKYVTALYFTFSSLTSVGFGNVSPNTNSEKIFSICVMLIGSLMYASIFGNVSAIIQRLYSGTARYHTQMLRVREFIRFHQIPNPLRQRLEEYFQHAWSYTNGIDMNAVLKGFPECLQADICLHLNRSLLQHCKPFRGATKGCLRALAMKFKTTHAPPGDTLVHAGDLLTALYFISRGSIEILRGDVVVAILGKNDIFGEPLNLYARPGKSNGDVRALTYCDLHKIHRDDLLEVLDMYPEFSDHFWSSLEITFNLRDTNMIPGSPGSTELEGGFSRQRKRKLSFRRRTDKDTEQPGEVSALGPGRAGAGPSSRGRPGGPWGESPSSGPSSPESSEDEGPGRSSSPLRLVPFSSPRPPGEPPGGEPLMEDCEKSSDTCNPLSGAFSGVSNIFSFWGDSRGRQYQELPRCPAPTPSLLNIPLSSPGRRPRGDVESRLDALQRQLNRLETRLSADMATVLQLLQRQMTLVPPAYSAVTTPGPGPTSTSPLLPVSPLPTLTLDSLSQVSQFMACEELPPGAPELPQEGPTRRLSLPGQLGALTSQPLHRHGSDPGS
#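 U2OS cells were transduced with wild-type KCNH2 virus (2.03 x 10^8 / mL) for 4 h at room temperature, then cultured overnight at 37 C. Thallium flux was read with FluxOr dye. Rate constants were normalized to DMSO controls.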
# KCNH2 3.1 inh: KCNH2 3.1 (human) potassium channel inhibition; U2OS KCNH2 3.1, thallium flux FluxOr; stronger effect = lower value; activity change, % (tested at about 1.8 µM); 0.95% of 340,000 active; AID 720553;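 active = maximum activity change below -70%; inconclusive = maximum activity change from -70% to -50%; inactive = maximum activity change above -50%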;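 also: thallium influx rate constant from kinetic fluorescence after stimulation buffer; % is scaled to controls: 0 for no effect and ±100 for the full control effect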
#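 Kinetic fluorescence (2 min after stimulation buffer) measures Tl+ influx through KCNH2 3.1 expressed by viral transduction in U2OS cells; the rate constant is normalized against DMSO controls serving as positive and negative references.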
# KB-V1 MDR tox: kills drug-selected multidrug resistant KB-V1 cells. AID 1347076. KB-V1 MDR cells viability, CellTiter-Glo, 72 h. 3.4% of 400,000 active. Potency, µM (doses to about 46.1 µM), most hits filed as cytotoxic; also: potency is read from the fitted curve at half-maximal effect; % is scaled to controls: 0 for no effect and ±100 for the full control effect; nearly all actives have a fitted effect of over 60% in size
#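 KB-V1 MDR subline cells in DMEM (phenol-red free, 10% FBS) exposed to compounds in qHTS concentration series for 72 h at 37 degrees C. Viability read by CellTiter-Glo luminescence; concentration-effect curves fitted after normalization and correction.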
# MCF10A rereplic: inducers of DNA re-replication in MCF 10A breast cells; Potency, µM (highest dose often 46.1 µM), for the others: at the highest dose activity, positive = re-replication, hits mostly activators; AID 624296; MCF 10A DNA re-replication, Hoechst nuclear intensity, 48 h; 2.9% of 350,000 active; also: potency is read from the fitted curve at half-maximal effect; % of control where 0% means no effect; nearly all actives have a fitted effect of over 50% in size
# * marks the source's active call; other numbers are inactive results; i = inactive; ? = inconclusive; / = no result given; ! = repeats disagree. Unless noted, calls follow the shape of the dose curve; as a rule, active = well fitted curve in the direction sought with a large enough effect; inconclusive = small, poorly fitted or top-dose-only effect, or another doubt; inactive = no such curve, though single readings can be large; an effect the other way counts as inactive or inconclusive.
SMILES,SW480 rereplic,KB-3-1 cytotox,hERG WT inh,KCNH2 3.1 inh,KB-V1 MDR tox,MCF10A rereplic
COc1cc(/C=C(\C#N)C(=O)NC2CCCCC2C)ccc1OS(=O)(=O)c1ccc(C)cc1 (stereo not drawn),?,?,-17,-13,i,18µM*
Cc1ccc(NC(=O)c2cc(C)n(-c3cccc(C)c3)c2C)cc1,?,i,-4,7,?,?
O=C(CSc1nnc(-c2ccncc2)n1Cc1ccco1)Nc1cccc(O)c1,-20%,i,19,-8,?,4%
Oc1cccc(C2c3[nH]c4ccccc4c3CCN2Cc2ccoc2)c1 (stereo not drawn),-10%,i,-9,-37,i,19%
CCC(Cc1ccccc1)NC(=O)C1CCN(S(=O)(=O)c2ccc3c(c2)CC(C)N3C(C)=O)CC1 (stereo not drawn),0%,i,-16,-8,i,-5%
COc1cc(C2C(C#N)=C(N)Oc3cc(N(C)C)ccc32)cc2c1OCO2 (stereo not drawn),-3%,0.82µM*,0,0,0.016µM*,?
Cc1ccc(N2C(=O)c3cccc4c(N)ccc(c34)C2=O)c2cccnc12,?,?,-23,-13,0.58µM*,?
Cc1cccc(C(=O)NC2CC3CCCC(C2)N3S(=O)(=O)c2ccccc2)c1 (stereo not drawn),0%,i,?,-72*,?,0%
CCC(C)[C@H](NC(=O)Nc1ccc2c(c1)OCCO2)C(=O)O (stereo partly drawn),18µM*,i,-5,-3,i,?
Cc1ccc2nc(SC(C(=O)Nc3ccc(F)cc3)c3ccccc3)[nH]c2c1 (stereo not drawn),?,?,-2,-4,?,?
CC(C)NC(=O)c1ccc(CN2CCC(Cc3ccccc3)CC2)cc1,-3%,i,21,-2,i,-1%
COc1cc(NC(=O)Cn2nc(C(F)(F)F)c3c2CCC3)cc(OC)c1OC,/,16µM*,/,/,i,/
COc1ccc(-c2cc(C)no2)cc1S(=O)(=O)N(C)c1ccc(C)cc1,-5%,?,6,-3,8.2µM*,7.3µM*
O=C(NC1=C(Nc2ccc(Cl)cc2)C(=O)c2ccccc2C1=O)c1ccccc1,?,18µM*,2,-1,21µM*,3%
COc1ccc2[nH]c3c(N4CCN(Cc5ccc6c(c5)OCO6)CC4)ncnc3c2c1,?,?,9,-6,?,?
Cc1csc(NC(=O)Cc2nn(C)c(=O)c3ccccc23)n1,1%,?,1,-1,16µM*,-9%
COc1ccc([N+](=O)[O-])cc1NC(=O)C(C)NNC(=O)c1cccc([N+](=O)[O-])c1 (stereo not drawn),-4%,i,12,-26,18µM*,11%
FC(F)Oc1ccc(C2=Nn3c(nnc3-c3ccccc3Cl)SC2)cc1OCC1CC1,-2%,i,/,/,i,1%
CCOC(=O)N(O)c1ccc(C=Cc2ccccc2)cc1,12µM*,?,8,/,21µM*,?
O=C(CSc1ncn[nH]1)Nc1ccc2c(c1)CCC2,1%,i,0,6,?,8%
S=c1[nH]nc(-c2ccc(Cl)cc2)n1Cc1ccccc1,-3%,i,-306*,4,?,-1%
Cc1ccc(-c2nnc(COC(=O)c3cc(=O)[nH]c4ccccc34)o2)cc1,-1%,i,18,2,i,2%
COCCn1c(SCC(=O)Nc2ccc(Cl)c(S(=O)(=O)N(C)C)c2)nc2ccccc21,0%,i,-118*,4,i,13%
Nc1ccn(CCCNCC(c2ccccc2)c2ccccc2)c(=O)n1,/,i,3,-28,i,/
Cc1ccccc1NC(=O)C(C)Sc1nnc(CN2CCCC2)n1Cc1ccccc1 (stereo not drawn),/,i,5,5,?,/
SMILES,SW480 rereplic,KB-3-1 cytotox,hERG WT inh,KCNH2 3.1 inh,KB-V1 MDR tox,MCF10A rereplic
C(=C\c1c[nH]c2ccccc12)/c1ccnc2ccccc12,/,i,/,/,i,/
c1coc(CNc2ncnc3c2nc2n3CCCC2)c1,/,?,/,/,i,/
COc1ccc(CN2C(=O)[C@@H]3Cc4c([nH]c5ccccc45)C(C)(C)N3C2=O)cc1,-6%,18µM*,/,/,?,14%
CCOC(=O)c1cccc(-n2cccc2/C=C2\NC(=O)N(CC(=O)O)C2=O)c1,-4%,i,/,/,i,?
COc1ccc(-c2cn[nH]c2-c2ccc(OCc3ccccc3)cc2O)cc1,?,i,-1,-2,i,13µM*
O=C(NC1CCN(Cc2ccccc2)CC1)C1CCN(S(=O)(=O)c2ccc(Cl)cc2)CC1,30%,i,30,-3,i,21%
O=C(CCl)Nc1ccc(S(=O)(=O)Nc2nccs2)cc1,?,?,-5,9,?,?
CCN(Cc1ccccc1)C(=O)c1ccc(CNS(=O)(=O)c2ccc(C)cc2)cc1,82%,i,0,-43,18µM*,21µM*
COc1ccc(-c2c(C(F)(F)F)[nH]n3c(=O)cc(-c4ccccc4)nc23)cc1,29µM*,i,1,-5,?,2.6µM*
O=C(O)[C@@H]1CCCN1S(=O)(=O)c1cccc2cccnc12,-6%,i,6,3,i,-8%
CCc1ccc(NC(=O)C2CCC(CNS(=O)(=O)c3ccc4c(c3)C(C)(C)C(=O)N4C)CC2)cc1 (stereo not drawn),/,i,/,/,i,/
Cc1ccc2oc(-c3ccc(C)c(NC(=O)COc4ccccc4C)c3)nc2c1,/,i,/,/,i,/
CCS(=O)(=O)c1ncc(Cl)c(C(=O)Nc2ccc(S(=O)(=O)N3CCCC(C)C3)cc2)n1 (stereo not drawn),7.3µM*,3.7µM*,0,-15,5.8µM*,2.6µM*
Cc1cc(N2CCN(C)CC2)nc2ccc(NC(=O)Nc3cccc(Cl)c3)cc12,/,i,/,/,i,/
CCN(CCCNC(=O)CCCN1C(=O)COc2ccc(C)cc21)c1cccc(C)c1,-3%,i,3,-1,12µM*,3%
COc1ccc(-c2cc(C(=O)OCC(=O)NC(C)C)c3ccccc3n2)cc1,-3%,?,9,12,i,4%
O=C1CN(C(=O)c2ccc(S(=O)(=O)N3CCCCC3)cc2)C(c2ccc(F)cc2)c2cc(F)ccc2N1 (stereo not drawn),/,i,/,/,i,/
CCn1c(CNc2ccc(OC)cc2)nnc1SCC(=O)Nc1ccc(F)cc1,2%,i,0,-3,21µM*,-2%
COc1ccc(/C(O)=C/c2nc3ccccc3n(-c3ccccc3)c2=O)cc1,?,i,-9,-4,i,8.2µM*
Nc1ccc(-c2nc3c(ccc4ccccc43)[nH]2)cc1,1%,i,0,26,i,23µM*
COc1ccc(CCN(C(=O)C(F)(F)F)C(C(=O)NC2CCCCC2)c2ccc(C)s2)cc1OC (stereo not drawn),11%,i,32,16,i,2%
COc1ccc(C2c3ccc4ccccc4c3Oc3ncn(CCN(C)C)c(=N)c32)cc1 (stereo not drawn),?,?,-5,-27,?,21µM*
